Where a chain is given by its changes, count along the chain named. The full ranking holds about 24,000 sequences; the median of “enrichment r” is about 0.99, and the highest 2% start at about 3.7. Shown is part of a subset that was picked to be rich in the highest values.

To fix the notation:
T1: UNK ZnF1-3 (human, UniProt Q9C0B0 31-174)
T1 sequence: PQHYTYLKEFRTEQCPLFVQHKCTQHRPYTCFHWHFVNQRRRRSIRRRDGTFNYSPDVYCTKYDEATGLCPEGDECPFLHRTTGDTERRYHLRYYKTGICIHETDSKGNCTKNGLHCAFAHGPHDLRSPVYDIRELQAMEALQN

B1: chr17:57737884:57737885:+_ENSG00000141367_ENST00000269122|hu_mus|motif|central (ssRNA)
RNA: GGGAGUUCUACAGUCCGACGAUCGUUUCCCUGGGCGAAGAGAGCAUUAAAUUUCCGGGCAAAGAGUUCUUCAGCACCAGCGGAGUUGUUCCGCACAGCCAUUCUCAGAGCCAAGUCAGGAUUUUGUAGGACAUUGGUGAUAUACAACAGAGGAUUGAGCAUCA
B2: chr3:101400026:101400027:-_ENSG00000114391_ENST00000394077|hu_mus|FALSE|FALSE (ssRNA)
RNA: GGGAGUUCUACAGUCCGACGAUCCUACCACACUAGCGUUUCCCACCAACUCUGGGGGCAGAGACCUUCACAGGCUUCACAAUCUUUUGUUUAGGUGCUGCCUUUGUGGGGGCCUUGGCAGCAGCCAUUGCUGUCUUCUUUGAUCAACAGAGGAUUGAGCAUCA
B3: chr2:48026839:48026840:+_ENSG00000116062_ENST00000540021|hu_hu|hu_hu_hu_mus_False|18_58 (ssRNA)
RNA: GGGAGUUCUACAGUCCGACGAUCAUAGUGAGCCACUAGCGUCCUAAAUCUGGAACAGUGGCGGUCAUCCGAAAACUGACCUAUGAAAAACUUGCCCAGUGAAGUGUCCACAAAGCACACACCAUAUACACGAGUGUGACCAGACAACAGAGGAUUGAGCAUCA
B4: chr1:182620099:182620100:+_ENSMUSG00000058729_ENSMUST00000085803|mus_mus|motif|central (ssRNA)
RNA: GGGAGUUCUACAGUCCGACGAUCAACAACAAAGCUUUUAUAAAUUAUGAUAAAUUAAAAUAUUUAUUAUUAUAAUUGAUCGGUAGAACCAUGUCCCACUGUCAGUAUAUGAAACAUACACUUAAGUCCGUGUUUCCCAUCUGUCAACAGAGGAUUGAGCAUCA
B5: chr16:23113652:23113653:+_ENSMUSG00000022884_ENSMUST00000115341|mus_mus|FALSE|FALSE (ssRNA)
RNA: GGGAGUUCUACAGUCCGACGAUCCCACAAGUAUAUUAUUAAAUGAUAGAGAACAUCUAAUACAACCAUUUCUACAUAACUAGUAAAUGAAUUUCUAAGAAAAAAAGAUUUUACAGACCCCAUCUUUUAUACCCACCCCCAACACAACAGAGGAUUGAGCAUCA
B6: chr5:67446008:67446009:+_ENSMUSG00000037736_ENSMUST00000038188|mus_mus|FALSE|FALSE (ssRNA)
RNA: GGGAGUUCUACAGUCCGACGAUCGCCCCCAAGGGUAAGUAACACAAAUGUCUCCGGGAAUACAGUAUAUAUUAUCAGACUAGUGUCUUUGCAUUAAAAAAAAAAAAAGUUAUAGUUCAGAGUCAGAACUCGCUGGGGUAUCUACAACAGAGGAUUGAGCAUCA
B7: chr5:67446008:67446009:+_ENSMUSG00000037736_ENSMUST00000038188|mus_mus|motif|central (ssRNA)
RNA: B6 RNA with U80G, A81G
B8: chr7:108213676:108213677:+_ENSG00000128590_ENST00000249356|hu_hu|FALSE|FALSE (ssRNA)
RNA: GGGAGUUCUACAGUCCGACGAUCUCCAUGAAAUCUAUUUUCAGUCUGUACUGUAUGCUGAUUGGUAGAGUCAAAACCACUAAAAGAAAACAUUUUCUCCAUAUCUUCAAACAUGUCAUCAAAUAAUCCACCUCCAAAAGAAAACAACAGAGGAUUGAGCAUCA
B9: 131763144_131763264_1223_3pUTR_ENSMUSG00000079037_ENSMUST00000091288|mouse|control|control (ssRNA)
RNA: GGGAGUUCUACAGUCCGACGAUCUCACCUUGUACUCUGGGUACAAGUCAGGGGAUACACCAGUAUUUAUUCACUAGACCAAAACAAAGCCCCAACUAGCCAGCAGUUAUUUGGUGUUAUAUUCUUAUUGGCCCGGUGUUAGCACAACAGAGGAUUGAGCAUCA
B10: chr10:70744696:70744697:+_ENSG00000165732_ENST00000354185|hu_hu|motif|central (ssRNA)
RNA: GGGAGUUCUACAGUCCGACGAUCUUAAAUUAGAAAAUAUUUUCUUUGUAGAAAAUAGUAAAAAUUAUAACAUUUACCAAGCGGACCCAACAAGUUCAUUUAAACCAAAAAGUAGCUAAAUACAUUAUACAUUUAUAAAUACAGCAACAGAGGAUUGAGCAUCA
B11: chr2:202488911:202488912:-_ENSG00000155755_ENST00000286196|hu_mus|hu_hu_hu_mus_False|8_98 (ssRNA)
RNA: GGGAGUUCUACAGUCCGACGAUCAUUGAAACAUUUUCAUAAUAUUGCAGUAGCAUUUCAGCAUUAUGUAACAAAAGCUCAAUUGUAAAUACAUGUAUCUUAUAAAAAUACACUUAAAAACACGAGUAAAAAUGGGAGGCGCCACAACAGAGGAUUGAGCAUCA
B12: 35171164_35172336_3352_CDS_ENSMUSG00000029104_ENSMUST00000080036|mouse|control|control (ssRNA)
RNA: GGGAGUUCUACAGUCCGACGAUCGGGGGCACUCGCUGCUAGCAAGUUUCCAGCCAAAAUCAAGGCAUCCUGAUGGGCUGAGAGAUCCAGUGGGAACCAAGCUGAUGAAAGCAAGGUGAGAAUCAUGGAGGCCAUCCCAACAGUCAACAGAGGAUUGAGCAUCA

This test concerns the target T1, UNK ZnF1-3. Kind of test: nsRBNS (natural sequence RNA bind-n-seq); RBNS binding buffer (assumed for nsRBNS): 25 mM Tris pH 7.5, 150 mM KCl, 3 mM MgCl2, 0.01% Triton X-100, 500 ug/ml BSA, 20 U/ml SUPERase-In, 4 C; UNK is unkempt and MSI1 is Musashi-1; names of the RNAs are library labels; protein concentration not given here; high values mean tight binding.
As to B1, the binding signal turned out to be 2.06 enrichment R.

The molecule B2 came in with a binding signal of 0.756 enrichment R.

With B3, the binding signal is 1.26 enrichment R.

For B4, the binding signal was 7.41 enrichment R.

B5 had a binding signal of 3.96 enrichment R.

In the case of B6, the binding signal stood at 5.07 enrichment R.

Molecule B7 yielded a binding signal of 3.48 enrichment R.

The molecule B8 had a binding signal of 1.22 enrichment R.

Consider B9, for which the binding signal stood at 0.474 enrichment R.

The molecule B10 came in with a binding signal of 3.65 enrichment R.

B11 showed a binding signal of 0.677 enrichment R.

Molecule B12 displayed a binding signal of 1.2 enrichment R.
